Test results reported in ChEMBL document CHEMBL3988442, “University of Dundee, Small-Polar-MMV Screening Library” (2021).
The whole screen tested about 48,000 compounds, of which about 13,000 (27%) showed an effect of 50% or more. The list shows a part of the results.

Each compound was assayed on Wolbachia pipientis (assay: Anti-Wolbachia Cell-Based Screen). Details: 5 µM.
Type: functional
Parameters: scale not given: in the data most compounds retested in dose-response had high values

Row | Structure (SMILES) | Percent Effect
1 | Cc1csc(N(C)C(=O)C2CC(=O)N(c3ccccc3F)C2)n1 (stereo not drawn) | 1.281%
2 | CCC(C)C(=O)NCc1ccn(-c2ccc(F)cc2)n1 (stereo not drawn) | -3.834%
3 | Cc1cnn(-c2ccc(S(N)(=O)=O)cc2F)c1 | -6.422%
4 | COc1ccc2cc(C3CN(C(=O)COC(C)C)CCO3)ccc2c1 (stereo not drawn) | -0.3239%
5 | CC(O)(CNC(=O)c1cccnc1-n1cccn1)c1cccs1 (stereo not drawn) | 100.2%
6 | O=C(NCC1CCOC1)c1cc(-c2ccc(Cl)cc2)n[nH]1 (stereo not drawn) | -17.32%
7 | CCCNC(=O)CNc1cc(C#N)ccc1OCC | -1.533%
8 | COCCC(=O)N(Cc1cccnc1)CC1CCN(C2CCCC2)CC1 | -4.098%
9 | Cc1cc(C)n(C2CN(CC(O)COc3ccc(F)cc3)C2)n1 (stereo not drawn) | 3.815%
10 | Cc1cc(N2CCCN(C(=O)Cc3cccnc3)CC2)ccn1 | -24.68%
11 | Cc1cc(-c2cnn(CCNC(=O)c3cccnc3)c2C2CC2)on1.Cl | -6.458%
12 | CCc1noc(CCC(=O)N2CCC(c3ccn[nH]3)C2)n1 (stereo not drawn) | 80.59%
13 | Cc1noc(C)c1CNc1c(N2CCCC2)cccc1N1CCCC1 | 3.451%
14 | NC(=O)c1cnn2c1NCC(CNCC1(c3ccccc3)CCCC1)C2 (stereo not drawn) | 95.13%
15 | CCC1c2ccccc2CCN1C(=O)c1ccc(OC)nn1 (stereo not drawn) | -4.117%
16 | CN(C)S(=O)(=O)N1CCN(Cc2ccnc(N3CCCC3)n2)CC1 | 116.4%
17 | CCn1ncnc1C(C)NC(=O)Cc1cc2c(cc1Cl)OCCO2 (stereo not drawn) | 1.538%
18 | c1cc(CN2CCC(c3ccnc4nccn34)C2)ccn1 (stereo not drawn) | 128.4%
19 | Cc1cccc(CN2C[C@@H]3COC[C@]3(CNC(=O)C3CC3)C2)c1.O=C(O)C(F)(F)F | 102.9%
20 | COc1cc(CNCC2CNc3ccnn3C2)ccn1 (stereo not drawn) | 104.7%
21 | CCC(=O)N1CCC2(COCc3c(C)nc(N(C)C)nc32)C1 (stereo not drawn) | 5.169%
22 | N#CC1(NC(=O)c2nccc3ccccc23)CCSCC1 | -2.14%

Row | Structure (SMILES) | Percent Effect
23 | O=C(NCCNc1ccc(C(F)(F)F)cn1)c1ccc(Cl)cc1F | 105.2%
24 | CC(=O)N1CCN(C2CCCCc3ccccc32)CC1 (stereo not drawn) | -7.249%
25 | CN(Cc1ccc2c(c1)OCO2)Cc1nc2c(cnn2C)c(=O)[nH]1 | 5.823%
26 | Cc1ncc(CN(C)CC(O)c2ccc(OC(F)(F)F)cc2)s1 (stereo not drawn) | -20.59%
27 | C=Cn1ncc(CN2C[C@@H]3CCCN3C[C@H]2CCSC)c1C | -0.7089%
28 | O=C(CCCc1nc(C2CC2)no1)N1CCCC(c2ccn[nH]2)C1 (stereo not drawn) | -3.493%
29 | COc1ccc(-n2nnc(C(=O)NC(C)C)c2C2CC2)cc1 | 16.07%
30 | CCCNC(=O)c1cc(-c2ccn(C(C)C)n2)n2ccccc12 | -14.06%
31 | O=C(Cc1ccsc1)N1CCCC2(COCCN(CC3CC3)C2)C1.O=C(O)C(F)(F)F (stereo not drawn) | -6.273%
32 | CCC1CCCCN1Cc1ncc(-c2ccc(OC)cc2)o1 (stereo not drawn) | -15.61%
33 | CN(CCCNC(=O)c1ccccc1F)CC(F)(F)F | 0.1047%
34 | CCOCc1nc2c(c(N3CC=CC3)n1)CCN(Cc1ccco1)CC2 | -6.095%
35 | COCCN1CCc2cc(C(=O)N(C)C)c(NC(C)C)nc2CC1.O=C(O)C(F)(F)F.O=C(O)C(F)(F)F | 7.689%
36 | CC(C)=CCN1CCNC(=O)C1CC(=O)N1CCc2sccc2C1 (stereo not drawn) | 13%
37 | COCc1nc2n(n1)CCCC2Nc1nc(C2CC2)ns1 (stereo not drawn) | -6.792%
38 | COc1ccc2c(c1)C(=O)N(C)C1(CCN(CC=C(C)C)CC1)N2 | -3.399%
39 | CCC(C)NC(=O)Cn1ccc2c(C)nn(CC)c2c1=O (stereo not drawn) | 121.4%
40 | CSCCCNC(=O)Nc1cccc(-c2nccn2C)c1 | 3.955%
41 | CSCC(C)(O)CNC(=O)c1ccc(Br)cc1C (stereo not drawn) | 6.824%
42 | CSCC[C@@H](CO)NC(=O)c1ccc2nc(NS(C)(=O)=O)sc2c1 | 89.36%
43 | Cc1noc(C2CCN(C(C)c3nc(C(C)(C)C)no3)CC2)n1 (stereo not drawn) | 4.561%
44 | O=S(=O)(c1ccccc1)N1CCCCC1c1cc[nH]n1 (stereo not drawn) | 7.34%

Row | Structure (SMILES) | Percent Effect
45 | c1ccc(-c2ncc(CN3CCCCC3CCn3cccn3)cn2)nc1 (stereo not drawn) | -35.25%
46 | c1ccc(CN2C[C@H]3CC[C@@H]2CN(Cc2nnc(C4CC4)o2)C3)cc1 | 2.015%
47 | Cc1cc(CN2CCOC(CN(C)c3cccnn3)C2)no1 (stereo not drawn) | -1.412%
48 | Cc1cc(N2CCN(c3nc4ccccc4cc3CO)CC2)nc(C)n1 | 9.089%
49 | CCOc1ncccc1NC(=O)NC1CCN(C(C)=O)CC1 | 106.2%
50 | C[C@@H]1CN(CCOCc2ccccc2)CC[C@@]1(O)C1CCC1 | -4.959%
51 | CCc1ncc2c(n1)CN(Cc1nnc(C)o1)CC2 | 12.23%
52 | O=C(C1CCC1)N1CCC2(COCc3cnc(-c4cccnc4)nc32)C1 (stereo not drawn) | -1.349%
53 | CNC(=O)CN1CCOCC2(C1)CN(Cc1csnn1)CCO2 (stereo not drawn) | -63.88%
54 | CNc1cccc(C2CCN(C(=O)c3cccnc3)CC2)n1 | 107.8%
55 | CC1CCN(CC(O)CN2CCn3c(nnc3C3CC3)C2)CC1 (stereo not drawn) | -2.379%
56 | O=C(NCc1nnc2n1CCCCC2)N(Cc1ccncc1)C1CC1 | -19.08%
57 | Cc1ccc2c(c1)C(NCc1ccccn1)CC2 (stereo not drawn) | 6.59%
58 | CN(CC(=O)N(C)C)Cc1ccc(C#N)cc1F | -6.679%
59 | Cn1cc(C2CC(=O)NC23CCN(C(=O)C2CC=CC2)CC3)cn1 (stereo not drawn) | 98.1%
60 | O=C(c1cscn1)N(CCCO)S(=O)(=O)c1cccs1 | 7.908%
61 | CC(C)C(NC(=O)NCc1cccnc1N(C)C)c1cccs1 (stereo not drawn) | 97.46%
62 | CCC(C)N(Cc1ccncc1)Cc1ccc(-n2cccn2)cc1 (stereo not drawn) | -9.551%
63 | O=C(O)C(F)(F)F.O=C(O)C(F)(F)F.O=C1[C@@H]2CCN(Cc3ccccn3)C[C@@H]2OCCN1c1ccccc1 | 5.214%
64 | Cc1cccc(CN2CCc3ncnc(N4CCCC4)c3CC2)n1.O=C(O)C(F)(F)F | 88.17%
65 | COCCNS(=O)(=O)c1cccc2c1CN(C(=O)c1cnccn1)CC2 | -8.732%
66 | NC(=O)N1CCCC(C(=O)Nc2cccc(Cl)c2)C1 (stereo not drawn) | 3.636%

Row | Structure (SMILES) | Percent Effect
67 | O=C(Nc1ccn(Cc2cccc3cccnc23)n1)C1COCCO1 (stereo not drawn) | -13.67%
68 | Cc1nnc(CNC(=O)CC2CCc3ccccc32)o1 (stereo not drawn) | 1.636%
69 | CC(C)n1c(C2CCCN(CC(N)=O)C2)nc2ccccc21 (stereo not drawn) | -123.1%
70 | Cc1c(I)cccc1C(=O)NCC1(CO)CC1 | -20.46%
71 | O=C(CN1CCCC1CCCO)NCc1ccccn1 (stereo not drawn) | 111.1%
72 | CS(=O)(=O)N1Cc2ccccc2CC2(CCN(Cc3ccccn3)C2)C1 (stereo not drawn) | 113.9%
73 | CC(Cn1cccn1)NC(=O)Nc1cccnc1 (stereo not drawn) | -4.722%
74 | CC(C)CS(=O)(=O)CC(=O)N(C)Cc1ccc(OC(F)F)cc1 | -10.21%
75 | CCc1cc2cc(OC)c(OC)cc2nc1SCCN1CCCCC1.Cl | 130.7%
76 | CCCc1cc(C(=O)N2CCCC(n3ccnc3C)C2)[nH]n1 (stereo not drawn) | -7.935%
77 | COC(=O)CC(c1ccc(OC)c(OC)c1)c1oc(C)cc(=O)c1O (stereo not drawn) | 10.24%
78 | CN(Cc1ccco1)Cc1cnc2n1CCN(c1ccccn1)CC2.O=C(O)C(F)(F)F.O=C(O)C(F)(F)F | 10.62%
79 | CN(C)S(=O)(=O)NCC(O)c1cc2ccccc2s1 (stereo not drawn) | -1.975%
80 | Cc1cnn(CCCNC(=O)NC2CCN(CC(F)(F)F)C2=O)c1 (stereo not drawn) | -8.389%
81 | O=C(NCc1cc(-c2ccccc2)no1)NCC1CCCO1 (stereo not drawn) | 63.77%
82 | CN(C)c1ncc2c(n1)C1(CCN(Cc3ccccc3F)C1)COC2.O=C(O)C(F)(F)F (stereo not drawn) | -3.722%
83 | FC1(F)CCN(Cc2ccccn2)CC12CCN(c1cnccn1)C2.O=C(O)C(F)(F)F.O=C(O)C(F)(F)F.O=C(O)C(F)(F)F (stereo not drawn) | 108%
84 | Cc1ccn(CCC(=O)NCCc2ccco2)n1 | 109.8%
85 | CC(Cn1cccn1)NC(=O)Nc1ccc(N(C)C)nc1 (stereo not drawn) | 1.644%
86 | CC(C)[C@H](NC(=O)NC1CCS(=O)(=O)C1)C(=O)Nc1cccnc1 (stereo partly drawn) | 9.774%
87 | Cc1nc(C)c(C(=O)NCCOc2ccc(C(F)(F)F)cn2)o1 | -28.79%
88 | O=C(Cc1ccccn1)N1CCN(C(=O)CC2CCCCC2)CC1 | 116.9%

Row | Structure (SMILES) | Percent Effect
89 | CO[C@H]1CN(C(=O)c2cccnc2)[C@@H]2CCCO[C@H]12.O=C(O)C(F)(F)F | 121%
90 | O=C(NCC1(O)CCOc2ccccc21)Nc1ccccc1 (stereo not drawn) | -14.8%
91 | CCCN(Cc1cccc(OCCO)c1)Cc1ccccc1OC | 8.157%
92 | Cc1nc[nH]c1CN1C[C@@H]2CC[C@H](C1)N(C(=O)CCc1cnn(C)c1)C2 | -6.684%
93 | CN(Cc1cnn(C)c1)C(=O)NC1CCC(O)CC1 (stereo not drawn) | 16.63%
94 | Cc1cnn(CC2CCCCN2C(=O)Cc2csc(C)n2)c1 (stereo not drawn) | 1.923%
95 | CCN(C)S(=O)(=O)N1CCCC1CC(=O)c1cccs1 (stereo not drawn) | 13.08%
96 | Cc1ncsc1CN1C[C@@H](OCC2CC2)[C@H]2OCCC[C@H]21 | -10.25%
97 | Cc1cc(CNC(=O)c2cnoc2C)c(C)o1 | 146.4%
98 | O=C(N[C@@H]1CCNC[C@H]1O)c1ccccc1OC(F)(F)C(F)F | -13.38%
99 | CCC[C@@H]1CN(S(=O)(=O)c2ccc(OC)c(OC)c2)C[C@H]1NC(C)=O | -5.851%
100 | Cc1ccc(C(CNCc2cccn2C)N2CCOCC2)s1 (stereo not drawn) | 12.06%
101 | CCn1nnnc1-c1cccc(NC(=O)COC2CCCC2)c1 | 5.943%
102 | Cn1ncc2c(N3CCCC(C)(O)C3)nc(C(C)(C)C)nc21 (stereo not drawn) | -0.5703%
103 | Cc1n[nH]cc1C(=O)N1CCCC(c2cccc(-n3ccnc3)n2)C1 (stereo not drawn) | 117.2%
104 | Cc1ccc(NC(=O)c2nc(N3CCCCC3)ncc2Cl)cc1I | 14.77%
105 | CC1(C)Cc2nc(C(C)(C)C)ncc2C(NC(=O)Cc2nnn[nH]2)C1 (stereo not drawn) | 84.56%
106 | N#Cc1ccc(CNc2ncc(C#N)cc2Cl)cc1 | 12.93%
107 | CCCN(CC(=O)NC)C(=O)c1ccc(-c2ccsc2)nc1C | -3.974%
108 | COc1ccc(NC(=O)C2OC(c3cccs3)=NN2C(C)=O)cc1OC (stereo not drawn) | 133.2%
